Assay outcomes as filed in PubChem BioAssay.
Only some compounds are listed: those with a hit (about 2.3% of all), similar ones and a draw of the others.
Bcl-xL primary = inhibitors of human Bcl-xL | GST-Bcl-xL / FITC-Bim BH3 peptide fluorescence polarization | inhibition, % at 10.9 µM | 320,000 compounds, 0.7% hits;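 active = inhibition above the mean of all tested compounds plus 3 SD, cutoff set per campaign, cut at about 30% in these data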;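 note: 0% = DMSO wells and 100% = unlabeled Bim-BH3 peptide competitor; inhibitors lower millipolarization by displacing the labeled peptide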
Target sequence (Q07817 whole entry, looked up): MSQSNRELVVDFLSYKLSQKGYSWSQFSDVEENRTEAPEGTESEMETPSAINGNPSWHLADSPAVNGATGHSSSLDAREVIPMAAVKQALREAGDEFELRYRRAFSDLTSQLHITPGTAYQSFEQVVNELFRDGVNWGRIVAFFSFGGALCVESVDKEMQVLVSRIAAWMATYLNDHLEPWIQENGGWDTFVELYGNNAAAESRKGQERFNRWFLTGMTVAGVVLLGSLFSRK
Mcl1-Bid inh = Mcl-1/Bid interaction inhibition. Q07820. TR-FRET Mcl-1/Bid-Dy647 peptide binding, 1536-well. inhibition, % at 21.7 µM. 220,000 compounds, 0.97% hits. AID 1021;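 active = compounds that cut the binding signal by more than half at the single screening dose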;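 note: His-tagged Mcl-1 with europium anti-His antibody binding Bid BH3 peptide; 0% = Mcl-1 plus peptide wells and 100% = peptide-only wells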
Mcl1-Noxa inh = disrupts binding of human Mcl-1 to Noxa peptide; 220,000 compounds, 1.5% hits; Q07820; AID 1022; TR-FRET Mcl-1/Noxa peptide binding, 2 h; inhibition, % at 21.7 µM;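 active = compounds that cut the protein-peptide binding signal by more than 50% relative to plate controls in a single-dose test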;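 note: His-tagged Mcl-1 with rhodamine Noxa BH3 peptide and terbium anti-His antibody; 0% = Mcl-1 plus Noxa peptide wells and 100% = peptide-only wells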
Mcl-1 Bim block = inhibitors of Bim-Mcl-1 interaction, human; 190,000 compounds, 0.1% hits; inhibition, % at 10 µM; Bead-based flow cytometry, Bim peptide-Mcl-1 binding; Q07820; AID 1009; in the data active = inhibition above about 40%;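 note: 0% = no compound tracer wells and 100% = peptide blocker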
MCL1-BIM inh = MCL1-BIM-BH3 interaction inhibition (human); Q07820; GST-MCL1 / FITC-Bim-BH3 fluorescence polarization; inhibition, % at 10.9 µM; 320,000 compounds, 0.68% hits; AID 2057;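 active = inhibition above the mean inhibition of all tested compounds plus 3 SD, set per campaign, cut at about 40% in these data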;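 note: 0% = DMSO wells and 100% = unlabeled Bim-BH3 peptide control; higher means more loss of mP so more displacement of Bim peptide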
GLD-1 TGE inh = GLD-1-TGE RNA interaction inhibition (C. elegans); Q17339; purified GLD-1 + fluorescein TGE RNA, fluorescence polarization; inhibition, % at 5.96 µM; 320,000 compounds, 0.44% hits; AID 2280;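 active = percent inhibition above a per-plate cutoff, the plate mean of test compounds plus 3 SD, cut at about 30% in these data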;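 note: 0% = DMSO wells with GLD-1 and probe and 100% = wells lacking GLD-1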
Target sequence (Q17339 whole entry, looked up): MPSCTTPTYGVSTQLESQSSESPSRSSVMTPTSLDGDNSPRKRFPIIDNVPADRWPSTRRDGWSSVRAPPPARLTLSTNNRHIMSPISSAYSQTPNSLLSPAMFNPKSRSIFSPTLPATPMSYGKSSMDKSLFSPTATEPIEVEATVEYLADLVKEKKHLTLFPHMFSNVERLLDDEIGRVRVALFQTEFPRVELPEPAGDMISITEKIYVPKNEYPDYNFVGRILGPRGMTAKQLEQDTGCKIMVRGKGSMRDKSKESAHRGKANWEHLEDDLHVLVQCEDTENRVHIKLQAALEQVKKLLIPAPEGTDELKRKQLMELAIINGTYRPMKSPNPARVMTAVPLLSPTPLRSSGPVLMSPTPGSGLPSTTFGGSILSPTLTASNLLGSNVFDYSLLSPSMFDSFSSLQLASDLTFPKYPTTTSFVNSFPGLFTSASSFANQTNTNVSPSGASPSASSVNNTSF
* hit, by the source's call; . = not tested or not shown; ! = not confirmed by another sample.

SMILES	Bcl-xL primary	Mcl1-Bid inh	Mcl1-Noxa inh	Mcl-1 Bim block	MCL1-BIM inh	GLD-1 TGE inh
Cc1ccccc1NC(=O)Cc1nc(COC(=O)C(NC(=O)c2ccccc2C)C(C)C)cs1 (centres undefined)	4.9	.	.	.	0.3	1.5
CCN(CC(=O)NCC(=O)Nc1ccc(Br)cc1C)Cc1ccccc1	-4.1	.	.	.	-5.1	7.2
COC(=O)CCC(=O)OC1(C)C(=O)C2=CN(C(CO)CO)C(c3ccc(OC)cc3)=CC2=C(Br)C1=O (centres undefined)	38.2*	-57.7	19.4	.	39.9*	13.2
CCOC1=C/C(=C/c2c(N)n3nc(-c4ccccc4)sc3nc2=O)C=CC1=O	.	-32.7	89.3*	-1.0	.	.
Cn1cccc1C(=O)OCC(=O)NC(=O)c1ccc(Cl)cc1	.	.	.	.	.	-6.2
COc1cc2c(cc1OC)C(NC(=O)c1ccc(C)cc1)CC2=O (centres undefined)	6.1	.	.	.	8.3	2.4
Nc1c(C(=O)O)ccc2c1C(=O)c1ccccc1C2=O	13.2	-32.8	26.1	2.0	13.0	7.9
Cc1ccc2oc(=O)c3cnn(CC(=O)NC4CCCCC4C)c3c2c1 (centres undefined)	2.5	65.2*	-5.6	0.0	8.7	6.0
CNC(=O)c1ccc(Nc2nnc(-c3ccc(O)cc3)c3ccccc23)cc1	7.0	.	.	.	2.8	-9.6
Oc1cccc(/C=N/NC(=S)Nc2cccnc2)c1O	8.5	-89.0	65.8*	-7.0	11.3	5.5
COc1ccc(O)c(N)c1	.	-46.7	89.5*	6.0	.	.
COc1ccc(NS(=O)(=O)c2cccs2)cn1	9.8	-16.2	-11.7	-2.0	9.4	2.6
CCc1ccc(-c2cn(C3CCCCC3)c(=S)[nH]2)cc1	1.9	-34.5	14.1	0.0	5.5	7.5
CSc1nnc(-c2ccccc2)c(-c2ccccc2)n1	9.1	-19.3	3.1	.	-0.3	-1.7
CCOc1ccc(S(=O)(=O)NN=C(C)c2cccnc2)cc1	.	.	.	.	.	0.2
O=C(O)c1cc(N/N=C/c2ccc(N3CCOCC3)s2)ccc1Cl	19.5	-100.2	85.9*	-2.0	30.1	-11.7
COc1ccccc1NCCC(=O)OCC(=O)NCc1ccco1	5.3	-42.5	64.3*	0.0	19.9	6.0
Cc1ccc(C)c(S(=O)(=O)NCCC(=O)N2CCCC(C(N)=O)C2)c1 (centres undefined)	4.8	.	.	.	0.9	0.5
O=C(CN1C(=O)NC2(CCCC2)C1=O)NNC(=O)c1ccccc1F	9.7	.	.	.	8.2	1.7
CCOc1ccc(C2C=C(c3ccccc3)Nc3ncnn32)cc1 (centres undefined)	45.8*	-87.5	12.2	0.0	46.3*	37.5*
O=C(N/N=C/c1cccnc1)c1cc2c(ccc3ccccc32)o1	-39.8	55.0*	49.3	0.0	-109.2	4.9
O=C1C2CC=C(Cl)CC2C(=O)N1CN(Cc1ccco1)CN1C(=O)C2CC=C(Cl)CC2C1=O (centres undefined)	45.2*	-77.3	39.3	-3.0	51.4*	44.3*
CCCOC(=O)C1=C(C)N(C)C(=O)NC1c1cc2c(cc1[N+](=O)[O-])OCO2 (centres undefined)	42.5*	-41.8	29.8	1.0	45.2*	15.3
O=C(/C=C1\C(=O)Nc2ccccc21)/C=C1\C(=O)Nc2ccccc21	.	91.5*	102.2*	.	.	.
CN(C)c1ccc(NC(=O)c2cccc(C(=O)Nc3ccc(N(C)C)cc3)n2)cc1	-0.4	-11.8	85.7*	3.0	6.8	9.6
SMILES	Bcl-xL primary	Mcl1-Bid inh	Mcl1-Noxa inh	Mcl-1 Bim block	MCL1-BIM inh	GLD-1 TGE inh
O=C(OCCN1CCOCC1)c1ccc(O)cc1	2.4	.	.	.	0.2	3.2
COc1cc(C(=O)NCC(=O)N/N=C/c2ccccn2)cc(OC)c1OC	4.0	63.0*	-8.7	-1.0	6.6	3.8
COc1ccc(-n2c(Cc3cccn3C)nnc2SCC(=O)NCc2ccccc2Cl)cc1	-2.3	64.8*	-6.3	-1.0	2.8	-5.9
COc1cccc2c(=O)c3ccccc3oc12	-4.6	54.6*!	-11.1	0.0	-3.0	-8.4
C1=C(c2ccc(-c3ccccc3)cc2)Nc2ncnn2C1c1ccco1 (centres undefined)	.	-55.8	19.5	-1.0	.	.
COC(=O)\C(C(C)=O)=C(/C=C/C=C/N(C)C)N(C)C	31.6*	-57.5	2.5	6.0	26.1	20.6
CC1=C(C(=O)OCC(C)C)C(c2cc3c(cc2Br)OCO3)NC(=O)N1C (centres undefined)	3.2	-14.7	9.8	1.0	5.9	7.4
COc1ccc(NC(=O)c2cc(C)nc3ccccc23)cc1S(=O)(=O)N1CCOCC1	.	.	.	.	.	4.1
Cc1ccc(NC(=O)C(=O)Nc2ccc(C)cn2)nc1	6.8	-22.3	-5.1	-2.0	-2.6	-2.3
Cc1csc(NC(=O)C2CCN(S(=O)(=O)c3cccs3)CC2)n1	-6.7	84.4*	-9.2	1.0	-3.0	6.5
COc1ccc(N2CCN(CCS(=O)(=O)c3cc(Cl)ccc3Cl)CC2)cc1	3.1	.	.	.	6.6	6.3
N#CC(C#N)=C1C=C2C=C(N3CCCCC3)CCC2CC1 (centres undefined)	35.4*	-60.5	-79.9	-61.0	36.8	29.3
CC(C)(O)C1Cc2cc(/C=C/C(=O)O)c(O)cc2O1 (centres undefined)	.	-24.8	61.0*	-6.0	.	.
COc1ccccc1CNC(=O)CN1C(=O)N(C)C2(CCCCC2)C1=O	-3.5	.	.	.	1.2	-0.3
CCN1CCc2c(OCc3ccc(C(=O)OC)o3)cccc2C1=O	5.0	91.8*	14.0	-1.0	3.5	1.2
CC1(C)C=Cc2cc(-c3coc4cc(O)cc(O)c4c3=O)cc(O)c2O1	3.8	.	.	.	4.6	8.0
Cc1ccc(-n2nc(C)c(C(=O)Nc3cccc(C(=O)NC4CC4)c3)n2)c(C)c1	0.9	.	.	.	-0.9	-1.2
Cc1ccccc1-c1cc2nc(C)c(Cl)c(=O)n2[nH]1	2.4	.	.	.	0.6	-1.6
COC(=O)c1cc(NC(=O)Cn2c(=O)cnc3ccccc32)cc(C(=O)OC)c1	3.0	62.1*	26.7	1.0	1.0	-2.6
O=C(OCC(=O)N1CCCC1)c1cc(Cl)ccc1[N+](=O)[O-]	0.6	.	.	.	0.5	-1.6
CCOc1cc(C(=S)N2CCOCC2)ccc1OC(=O)c1ccc(C)cc1	6.5	.	.	.	-0.1	7.2
Cc1cc(C2=NNC(=Nc3ccc(S(=O)(=O)N4CCOCC4)cc3)SC2)c(C)n1C	4.5	-41.6	72.0*	.	0.8	-9.7
C=CCn1c(SCC(=O)O)nnc1-c1cccc(Cl)c1	3.1	-42.3	70.3*	2.0	-13.7	7.5
COc1ccc(C(=O)NCc2nnc(SCC(=O)N3CCCCC3)o2)cc1OC	-3.6	83.2*	5.3	0.0	-2.9	-3.8
CCN1CCN(C(=O)C2CCCN(S(=O)(=O)c3cccc4nsnc34)C2)CC1 (centres undefined)	6.0	.	.	.	6.5	-1.4
C/C(=N\Nc1nccnc1Cl)c1ccc(O)c(C)c1	3.8	.	.	.	3.8	8.4
COc1ccc(S(=O)(=O)NCc2ccc3c(c2)cc(C)n3C)cc1	13.2	-29.8	10.2	0.0	12.6	11.2
Clc1ccc(OCCCn2cncn2)cc1Cl	5.8	55.6*	27.0	-1.0	1.1	-3.1
